The campaign covered roughly 87,000 compounds. About 360 (0.41%) were called active. Cut-off read from the data, not from the text of the source: active = cytotoxicity above about 50%; inactive = the rest. Only a selection was taken, and actives are over-represented in it overall.
Assay: HT1080 cell viability loss – fluorescence readout (AID 620);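 note: cells exposed to compound overnight then 4 h with Alamar Blue; 0% = vehicle DMSO and 100% = killing control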
Conditions: at 10 µM, active compounds read high

Row | Compound | cytotoxicity
1 | COc1ccc(OC)c(C2CC(=O)c3c([nH]c(C(=O)OCC4CCCO4)c3C)C2)c1 (stereo unspecified) | -5.3% (inactive)
2 | COC(=O)c1cc(NS(=O)(=O)c2ccc(OC)c(OC)c2)ccc1Cl | 3.3% (inactive)
3 | CCOC(=O)c1[nH]c(C)c(C(=O)OCC)c1C | 2.3% (inactive)
4 | O=C(CN1CCCC1)N1c2ccccc2Sc2ccc(C(F)(F)F)cc21 | -7.9% (inactive)
5 | COc1cccc(C(=O)Nc2ccc(F)cc2F)c1 | -7.7% (inactive)
6 | OCCN1CCN(CCCN2c3ccccc3Sc3ccc(C(F)(F)F)cc32)CC1 | 91.7% (active)
7 | CCn1cc(C(=O)NCc2cccs2)c(=O)c2ccc(C)nc21 | -4% (inactive)
8 | CCc1ccc2[nH]cc(C(=O)N3CCCCCC3)c(=O)c2c1 | -11% (inactive)
9 | Cc1ccc(NC(=O)CSc2nc(-c3ccco3)cc(C(F)(F)F)n2)cc1C | -8.6% (inactive)
10 | Cc1nnc(N2C(=O)C(O)=C(C(=O)c3ccco3)C2c2ccc(C(C)C)cc2)s1 (stereo unspecified) | -3.4% (inactive)
11 | O=C(NCc1cccs1)c1noc2c1CCCCC2 | -0.7% (inactive)
12 | COc1cccc(NC(=O)c2ccccc2-c2nc(-c3ccc(Cl)cc3)no2)c1 | 16.9% (inactive)
13 | O=C1NC(c2cccs2)Nc2ccccc21 (stereo unspecified) | 10.2% (inactive)
14 | CCOc1ccc(-c2nnc3n2N=C(c2ccc(OC)cc2)CS3)cc1 | 11.5% (inactive)
15 | Cc1cnc(C(=O)Nc2ccc(F)cc2)cn1 | -11.7% (inactive)
16 | COc1nnc(-c2ccc(C)c(S(=O)(=O)NCCO)c2)c2ccccc12 | 12.8% (inactive)
17 | CCCS(=O)(=O)c1nnnn1-c1cccc(OC)c1 | 66.7% (active)
18 | CCN(CC)c1ccc(NC(=O)c2cccc(OC)c2)c(C)c1 | 16.9% (inactive)
19 | COc1ccc2cc(C(c3nnnn3Cc3ccccc3)N3CCCCCC3)c(=O)[nH]c2c1 (stereo unspecified) | 17.3% (inactive)
20 | COc1ccc(C2CC(c3c(O)cc(C)oc3=O)=NCCS2)c(OC)c1 (stereo unspecified) | 51.9% (active)
21 | COc1ccc(CCNc2c(C)c(C)nc3ncnn23)cc1 | 17.9% (inactive)

Row | Compound | cytotoxicity
22 | O=S(=O)(Nc1cccc2ncccc12)c1cccs1 | 85% (active)
23 | CCCSc1nnc(Sc2nnnn2-c2ccccc2)s1 | 60% (active)
24 | Cc1ccc(C(C#N)c2ccc3c(C(F)(F)F)cc(C(F)(F)F)nc3n2)cc1 (stereo unspecified) | -12.2% (inactive)
25 | O=C1CC(c2cccs2)c2cc3c(cc2N1)OCCO3 (stereo unspecified) | -3.6% (inactive)
26 | CC(C)(C)N1CC(c2nc3ccccc3n2Cc2ccccc2)CC1=O (stereo unspecified) | -14.8% (inactive)
27 | N#CC1=C(N)C(C#N)(C#N)[C@H](c2ccoc2)[C@H]2CN(Cc3ccccc3)CC=C12 | 66.1% (active)
28 | CC(C)Cn1c(=O)c2c(c3ccccc31)OC(C)C(=O)N2 (stereo unspecified) | -0.6% (inactive)
29 | CC1CCCCC1NC(=O)CCn1c(=O)oc2ccccc21 (stereo unspecified) | -4% (inactive)
30 | CCOC(=O)CSC1=C(C#N)C(c2ccccc2OC)CC(=O)N1 (stereo unspecified) | -1% (inactive)
31 | CC(C)N=C(NC#N)SCc1ccccc1 | 0.9% (inactive)
32 | CC(C)N(c1ccccc1)c1ccc(NC(=O)C2CCCO2)cc1 (stereo unspecified) | -3.8% (inactive)
33 | Cc1c(C(=O)N2CCOCC2)[nH]c2c1C(=O)CC(c1ccc(Cl)cc1)C2 (stereo unspecified) | 5.8% (inactive)
34 | Cc1ccc(NC(=O)c2oc3c(c2C)C(=O)CC(C)(C)C3)cc1 | -0.8% (inactive)
35 | Nc1nc(NCc2ccccc2)nc(-c2ccccc2)n1 | 12.3% (inactive)
36 | O=C(CCN1C(=O)C2C3C=CC(C3)C2C1=O)N1CCN(c2ccc(F)cc2)CC1 (stereo unspecified) | 0.6% (inactive)
37 | CSc1nc(-c2ccccc2)nc2[nH]ccc(=O)c12 | 8.6% (inactive)
38 | O=C(CNc1cccc2ccccc12)N/N=C/C(Br)=C/c1ccccc1 | 1.9% (inactive)
39 | CCCC1=Nc2cc(C(=O)NCCCOC(C)C)ccc2Sc2ccccc21 | 6.2% (inactive)
40 | Fc1ccc(-c2cc3nc4c(c(N5CCOCC5)n3n2)CCCC4)cc1 | -15.8% (inactive)
41 | COC(=O)CSc1nc(-c2ccc(F)cc2)cc(C(F)(F)F)n1 | -10% (inactive)
42 | Cc1ccc(SCC(=O)NCCCN2CCOCC2)cc1 | 4.3% (inactive)

Row | Compound | cytotoxicity
43 | Cc1nnc(SCCn2c(N3CCN(C)CC3)nc3c2c(=O)[nH]c(=O)n3C)s1 | -10.1% (inactive)
44 | CCOC(=O)/C(=C\c1cccnc1)C(=O)c1cc(C(C)=O)c(Nc2ccccc2)s1 | 75.6% (active)
45 | CN1Cc2cc(C(=O)c3cc(Cl)cc(CSc4ncccn4)c3O)cnc2NC1=O | 70.1% (active)
46 | COc1cc(CNc2cc(C)ccc2C)cc(OC)c1OC | -14.1% (inactive)
47 | Nc1c(C(=O)NCc2ccc(F)cc2)c2nc3ccccc3nc2n1CCCN1CCOCC1 | 0.2% (inactive)
48 | CC(=O)NC1=NN(C(C)=O)C2(CCCCC2)S1 | 0.7% (inactive)
49 | CNc1cc(C)nc(-n2nc(C)cc2C)n1 | 2.1% (inactive)
50 | Cc1ccc(NC(=O)c2nnn(CC(=O)Nc3ccccc3)c2N)cc1C | -2.3% (inactive)
51 | CCOC(=O)C1=C(N)n2c(s/c(=C\c3cccs3)c2=O)=C(C(=O)OCC)C1c1cccs1 (stereo unspecified) | 56.3% (active)
52 | CCOC(=O)CNc1c(-c2ccc(O)cc2)nc2ccc(Cl)cn12 | 36.6% (inactive)
53 | CN(C)c1ccc(C(=O)c2ccc(O)cc2O)cc1 | 3.6% (inactive)
54 | Cc1ccc2c(c1)c1c3n2CCCNC3CCC1 (stereo unspecified) | -1.3% (inactive)
55 | CC(=O)O[C@@]12CO[C@@H]1C[C@H](O)[C@@]1(C)C(=O)[C@H](O)C3=C(C)[C@@H](OC(=O)[C@H](O)[C@@H](NC(=O)OC(C)(C)C)c4ccccc4)C[C@](O)([C@@H](OC(=O)c4ccccc4)[C@H]21)C3(C)C | 53.7% (active)
56 | CSc1nccc(-c2nn(-c3ccc(C)cc3)ccc2=O)n1 | 56.4% (active)
57 | CCOc1ccccc1OCCCC(=O)Nc1ccc(OC)nc1 | 2.4% (inactive)
58 | Cc1ccc(C2CC(=O)Nc3cc4c(cc32)OCCO4)s1 (stereo unspecified) | 7.9% (inactive)
59 | CCOc1ccccc1NC(=O)N1CCC(c2nc3ccccc3[nH]2)CC1 | 2.8% (inactive)
60 | CCOC(=O)c1ccccc1NS(=O)(=O)c1ccccc1 | 37% (inactive)
61 | COc1ccc(C2=NOC(C(=O)NCc3ccc(F)cc3)C2)cc1 (stereo unspecified) | 7% (inactive)

— PubChem BioAssay AID620 (Sanford-Burnham Center for Chemical Genomics, 2007)
